Laboratory results published in PubChem BioAssay (NCI).
Where “and” joins values, the source holds several entries; their conditions need not be identical. Equal values may be shown once. About 79,000 compounds went through this panel and 15% of them were active in at least one assay; those are over-represented in the sample as a whole. Values without a mark were called inactive. Calls of active or inactive are those of the source. Cut-off read from the data, not from the text of the source: active = growth inhibition above about 70%; inactive = the rest.

Test: NCI Yeast Anticancer Drug Screen. Data for the rad50 strain (AID 155);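 note: 0% = growth of vehicle-only cultures of the same strain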
Settings: S. cerevisiae rad50 strain growth inhibition, hits give high values; at 50.0 µM unless noted
Summary of the method: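 Compounds were tested on a yeast strain with an engineered DNA damage repair alteration; the reported value is growth inhibition normalised to vehicle treatment.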

Compared with O=C(C1=CCCCC1)c1ccc(-c2ccccc2)cc1, NC(=O)Nc1ccccc1-c1ccccc1 is higher in growth inhibition: -4.25% for the first, -0.6% for the second.

Going from c1ccc2c(c1)C(=NCCCN1CCCCCCC1)c1cccn1-2 to O=C1C(N2CCCCC2)=C(c2ccccc2)c2ccccc21, the growth inhibition falls from 23.5% to 5.1%.

First: Cn1cnc([N+](=O)[O-])c1Sc1nc2cc(Cl)c(F)cc2[nH]1
Second: COc1ccc(OC)c2[nH]c(Sc3c([N+](=O)[O-])ncn3C)nc12
The growth inhibition of the first is lower: -35.6% for the first, -5.95% for the second.

Compared with COCCCC(=O)CNC(C)C, CCCCC(C)(C)SCCC(=O)O is higher in growth inhibition: -5.05% for the first, 11.2% for the second.

Going from O=C(CCS(=O)(=O)CCC(=O)c1ccc2ccccc2c1)c1ccc2ccccc2c1 to O=C(NCc1ccccc1)C(=O)NCc1ccccc1, the growth inhibition rises from -66.8% to 4.35%.

Going from Nc1nc(N)c2nc(SC34CC5CC(CC(C5)C3)C4)c(N)nc2n1 to CN(Cc1cnc2nc(N)nc(N)c2n1)c1ccc(C(=O)NC(CCC(=O)OCc2c(Cl)cccc2Cl)C(=O)OCc2c(Cl)cccc2Cl)cc1 (stereo not given), the growth inhibition rises from -1.6% to 17.1%.

First: CC(C)(O)CCNc1ncnc2c1ncn2C1OC(CO)C(O)C1O (stereo not given)
Second: Nc1ncnc2c1ncn2CC(O)CN(CCO)CCO (stereo not given)
The growth inhibition of the first is lower: 2% for the first, 13.1% for the second.

First: OC(CN1CCCC1)c1ccccc1 (stereo not given)
Second: O=C1CCC(=O)N1C(c1ccccc1)c1ccccc1
The growth inhibition of the first is higher: -1.8% for the first, -10.4% for the second.

Going from O=C1c2ccccc2C(=O)N1CN1C(=O)c2ccccc2S1(=O)=O to COC(=O)c1ccccc1-c1ccccc1C(=O)O, the growth inhibition falls from 24.1% to 1.2%.

First: COc1ccccc1N=C(N)N/N=C/c1c[nH]c2ccccc12
Second: CCOC(=O)c1c[nH]n(-c2ccccc2)c1=O
The growth inhibition of the first is lower: 0.25% for the first, 9.65% for the second.

Compared with CC(=O)Nc1nc(SCc2ccccc2)c2[nH]cnc2n1, CN(C)CCNC(=O)Nc1cccc2ccccc12 is higher in growth inhibition: -25.2% for the first, 16% for the second.

Going from CC1=CCCC2C(C=O)(C1)CC(C)C2(CO)CC/C(=C/CO)CO (stereo not given) to O=C(O)C1C2CCCC21 (stereo not given), the growth inhibition falls from 3.8% to -10.8%.

First: CCCCCC[N+](C)(C)C
Second: CCCCCCCCCCCCCCCCCC(=O)N1CCN(C(=O)CCCCCCCCCCCCCCCCC)C1
The growth inhibition of the first is lower: 28% for the first, 30.4% for the second.

Going from CC(=NCCCCN=C(C)c1cc(O)cc(Br)c1O)c1cc(O)cc(Br)c1O.[Co] to O=C(O)c1cc(Cl)c2ccccc2c1O, the growth inhibition rises from 17.9% to 46.8%.

Going from Cc1ccc(S(=O)(=O)OCC2C3C=CC(C4C=CC43)C2COS(=O)(=O)c2ccc(C)cc2)cc1 (stereo not given) to Cc1ccc2c(c1)P(=O)(O)c1cc(C)ccc1S2, the growth inhibition falls from -4.25% to -12.4%.

First: Cc1ccc(/C=C2\CCCC\C2=N\O)cc1
Second: Cc1ccc2nc(=O)c3cccnc3n2c1
The growth inhibition of the first is lower: 5.15% for the first, 25.9% for the second.

First: O=C(Nc1ccc([N+](=O)[O-])cc1C(=O)O)c1ccc([N+](=O)[O-])cc1
Second: O=C(O)Cc1ccc(O)cc1
The growth inhibition of the first is higher: 37.8% for the first, 6.25% for the second.

First: CCCCOC(=O)NC(=O)c1cc2cc(Cl)ccc2oc1=O
Second: Cc1cc(OCC(=O)O)cc(C)c1C
The growth inhibition of the first is higher: 4.65% for the first, 1% for the second.

Going from CCOC(=O)c1[nH]c(=O)[nH]c(=O)c1[N+](=O)[O-] to CC(C(=O)O)N1C(=O)CNC1=O (stereo not given), the growth inhibition falls from 0.4% to -1.85%.

For Nc1cc(N)c(N)cc1N, the growth inhibition was -30.1% and -6.2%.
In the case of CCCCOP(=O)(Nc1ccc([N+](=O)[O-])cc1)OCCCC, the growth inhibition was 94.1% (active).

Test: NCI Yeast Anticancer Drug Screen. Data for the mec2-1 strain (AID 157)
Settings: S. cerevisiae mec2-1 strain, hits give high values; at 50.0 µM unless noted
Summary of the method: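 Test agents were screened against the mec2-1 yeast strain, with defined DNA repair or cell cycle alteration. Growth was scored as inhibition against vehicle-only controls.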

Going from O=C(C1=CCCCC1)c1ccc(-c2ccccc2)cc1 to NC(=O)Nc1ccccc1-c1ccccc1, the growth inhibition falls from 11.2% to -11.2%.

Going from c1ccc2c(c1)C(=NCCCN1CCCCCCC1)c1cccn1-2 to O=C1C(N2CCCCC2)=C(c2ccccc2)c2ccccc21, the growth inhibition falls from 9.95% to 7.5%.

Going from Cn1cnc([N+](=O)[O-])c1Sc1nc2cc(Cl)c(F)cc2[nH]1 to COc1ccc(OC)c2[nH]c(Sc3c([N+](=O)[O-])ncn3C)nc12, the growth inhibition rises from -27.9% to -13.9%.

First: COCCCC(=O)CNC(C)C
Second: CCCCC(C)(C)SCCC(=O)O
The growth inhibition of the first is lower: -42.1% for the first, -7.25% for the second.

Compared with O=C(CCS(=O)(=O)CCC(=O)c1ccc2ccccc2c1)c1ccc2ccccc2c1, O=C(NCc1ccccc1)C(=O)NCc1ccccc1 is higher in growth inhibition: -13.2% for the first, -1.85% for the second.

Going from Nc1nc(N)c2nc(SC34CC5CC(CC(C5)C3)C4)c(N)nc2n1 to CN(Cc1cnc2nc(N)nc(N)c2n1)c1ccc(C(=O)NC(CCC(=O)OCc2c(Cl)cccc2Cl)C(=O)OCc2c(Cl)cccc2Cl)cc1 (stereo not given), the growth inhibition rises from 2.05% to 9.2%.

Going from CC(C)(O)CCNc1ncnc2c1ncn2C1OC(CO)C(O)C1O (stereo not given) to Nc1ncnc2c1ncn2CC(O)CN(CCO)CCO (stereo not given), the growth inhibition rises from -1.75% to 7.95%.

Going from OC(CN1CCCC1)c1ccccc1 (stereo not given) to O=C1CCC(=O)N1C(c1ccccc1)c1ccccc1, the growth inhibition rises from -11.2% to 6.95%.

Compared with O=C1c2ccccc2C(=O)N1CN1C(=O)c2ccccc2S1(=O)=O, COC(=O)c1ccccc1-c1ccccc1C(=O)O is lower in growth inhibition: 15.6% for the first, -3.35% for the second.

Going from COc1ccccc1N=C(N)N/N=C/c1c[nH]c2ccccc12 to CCOC(=O)c1c[nH]n(-c2ccccc2)c1=O, the growth inhibition rises from -8.85% to -3.95%.

Compared with CC(=O)Nc1nc(SCc2ccccc2)c2[nH]cnc2n1, CN(C)CCNC(=O)Nc1cccc2ccccc12 is higher in growth inhibition: 1.75% for the first, 8.35% for the second.

Compared with CC1=CCCC2C(C=O)(C1)CC(C)C2(CO)CC/C(=C/CO)CO (stereo not given), O=C(O)C1C2CCCC21 (stereo not given) is higher in growth inhibition: 4.05% for the first, 30.2% for the second.

Compared with CCCCCC[N+](C)(C)C, CCCCCCCCCCCCCCCCCC(=O)N1CCN(C(=O)CCCCCCCCCCCCCCCCC)C1 is lower in growth inhibition: -16.3% for the first, -18.3% for the second.

Going from CC(=NCCCCN=C(C)c1cc(O)cc(Br)c1O)c1cc(O)cc(Br)c1O.[Co] to O=C(O)c1cc(Cl)c2ccccc2c1O, the growth inhibition rises from 17.9% to 45.8%.

Going from Cc1ccc(S(=O)(=O)OCC2C3C=CC(C4C=CC43)C2COS(=O)(=O)c2ccc(C)cc2)cc1 (stereo not given) to Cc1ccc2c(c1)P(=O)(O)c1cc(C)ccc1S2, the growth inhibition falls from -0.65% to -16.6%.

First: Cc1ccc(/C=C2\CCCC\C2=N\O)cc1
Second: Cc1ccc2nc(=O)c3cccnc3n2c1
The growth inhibition of the first is lower: -7% for the first, 31.1% for the second.

First: O=C(Nc1ccc([N+](=O)[O-])cc1C(=O)O)c1ccc([N+](=O)[O-])cc1
Second: O=C(O)Cc1ccc(O)cc1
The growth inhibition of the first is higher: -3.6% for the first, -25.6% for the second.

Compared with CCCCOC(=O)NC(=O)c1cc2cc(Cl)ccc2oc1=O, Cc1cc(OCC(=O)O)cc(C)c1C is lower in growth inhibition: 17.9% for the first, -8.5% for the second.

Going from CCOC(=O)c1[nH]c(=O)[nH]c(=O)c1[N+](=O)[O-] to CC(C(=O)O)N1C(=O)CNC1=O (stereo not given), the growth inhibition falls from -3.75% to -4.05%.

In the case of Nc1cc(N)c(N)cc1N, the growth inhibition was 16.8% and -29.1%.
In the case of CCCCOP(=O)(Nc1ccc([N+](=O)[O-])cc1)OCCCC, the growth inhibition was 86.3% (active).
